Of roughly 8,800 targets only a part is listed; those with a hit were picked by preference. About 0.5% of all pairs of compound and target were hits.
What follows are targets tested with Cc1ncc(-c2ccnc(Nc3ccc(S(C)(=O)=O)cc3)n2)n1C(C)C (assay: log2 fold change, soluble protein after heating vs DMSO (PISA); higher = thermal stabilisation; K562 lysate, 10 uM; active = over 0.2 and 3.5 SD of the protein, either way, in both replicates (recomputed)).
Outline: (§1)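 A 30 min treatment with 10 μM compound was applied to crude K562 extract at 1 mg/mL protein in PBS pH 7.4 with 1 mM MgCl2. Heating for 3 min spanned 48°C-58°C, after which aliquots were pooled, adjusted to 0.5% NP-40 at 4°C and spun at 21,000xg for 90 min. TMTpro 16plex LC-MS/MS of the supernatant, with channel sums equalised, gave values recorded as log-two fold change in thermal stability against solvent controls, from duplicates.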

Sequence of UniProt Q7L211 (Q7L211 whole entry, looked up): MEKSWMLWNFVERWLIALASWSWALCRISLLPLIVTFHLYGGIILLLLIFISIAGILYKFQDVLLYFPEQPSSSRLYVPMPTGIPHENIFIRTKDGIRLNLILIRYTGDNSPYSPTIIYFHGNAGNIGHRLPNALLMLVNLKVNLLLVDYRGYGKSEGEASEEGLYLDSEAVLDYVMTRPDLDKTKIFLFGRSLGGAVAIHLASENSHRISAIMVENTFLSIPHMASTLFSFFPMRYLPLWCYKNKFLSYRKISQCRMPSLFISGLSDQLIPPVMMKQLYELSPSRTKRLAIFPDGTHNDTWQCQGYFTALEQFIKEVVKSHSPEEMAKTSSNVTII
Sequence of UniProt P05091 (P05091 whole entry, looked up): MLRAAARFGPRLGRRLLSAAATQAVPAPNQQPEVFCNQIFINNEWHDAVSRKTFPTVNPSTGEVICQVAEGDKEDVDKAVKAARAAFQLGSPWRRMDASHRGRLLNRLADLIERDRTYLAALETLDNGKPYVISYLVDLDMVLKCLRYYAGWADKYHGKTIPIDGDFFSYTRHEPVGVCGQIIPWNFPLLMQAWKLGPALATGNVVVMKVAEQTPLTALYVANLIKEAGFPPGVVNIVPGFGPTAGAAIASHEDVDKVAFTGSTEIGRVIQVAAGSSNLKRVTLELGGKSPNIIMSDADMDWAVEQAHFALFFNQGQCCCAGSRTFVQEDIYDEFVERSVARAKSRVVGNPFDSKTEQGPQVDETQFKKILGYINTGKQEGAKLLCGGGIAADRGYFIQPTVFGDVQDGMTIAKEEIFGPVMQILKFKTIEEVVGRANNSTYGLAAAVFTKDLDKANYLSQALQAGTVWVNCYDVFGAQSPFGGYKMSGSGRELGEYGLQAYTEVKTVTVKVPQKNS
Sequence of UniProt Q9NXU5 (Q9NXU5 whole entry, looked up): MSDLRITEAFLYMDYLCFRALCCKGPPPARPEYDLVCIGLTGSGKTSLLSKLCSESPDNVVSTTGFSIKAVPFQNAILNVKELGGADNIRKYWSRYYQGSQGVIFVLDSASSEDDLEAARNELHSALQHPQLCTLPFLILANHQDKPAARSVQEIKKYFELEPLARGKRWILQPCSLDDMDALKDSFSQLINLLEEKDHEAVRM
Sequence of UniProt Q6NXE6 (Q6NXE6 whole entry, looked up): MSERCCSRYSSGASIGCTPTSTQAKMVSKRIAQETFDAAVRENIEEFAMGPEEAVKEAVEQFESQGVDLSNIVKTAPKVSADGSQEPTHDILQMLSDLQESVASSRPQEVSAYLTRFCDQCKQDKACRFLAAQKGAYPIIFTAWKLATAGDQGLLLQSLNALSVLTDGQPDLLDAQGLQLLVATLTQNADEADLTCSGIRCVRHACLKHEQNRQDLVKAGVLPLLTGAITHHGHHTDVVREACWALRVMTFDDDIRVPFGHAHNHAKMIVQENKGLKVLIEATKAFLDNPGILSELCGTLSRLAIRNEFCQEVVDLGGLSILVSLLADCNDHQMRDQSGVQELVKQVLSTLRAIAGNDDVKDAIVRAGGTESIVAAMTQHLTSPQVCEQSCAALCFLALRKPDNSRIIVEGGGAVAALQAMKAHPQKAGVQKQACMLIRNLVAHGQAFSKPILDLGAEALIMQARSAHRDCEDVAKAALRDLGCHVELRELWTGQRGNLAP
Sequence of UniProt Q9Y303 (Q9Y303 whole entry, looked up): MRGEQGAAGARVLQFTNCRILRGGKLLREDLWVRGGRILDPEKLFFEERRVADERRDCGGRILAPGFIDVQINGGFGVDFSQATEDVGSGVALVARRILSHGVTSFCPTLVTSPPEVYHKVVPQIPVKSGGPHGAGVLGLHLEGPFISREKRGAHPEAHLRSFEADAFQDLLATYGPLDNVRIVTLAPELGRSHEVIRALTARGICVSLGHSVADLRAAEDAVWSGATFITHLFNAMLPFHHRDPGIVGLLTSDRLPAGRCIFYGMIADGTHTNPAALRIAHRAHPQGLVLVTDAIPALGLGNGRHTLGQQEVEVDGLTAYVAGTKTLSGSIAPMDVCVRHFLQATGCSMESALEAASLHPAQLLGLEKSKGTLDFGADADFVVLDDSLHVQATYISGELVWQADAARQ
Sequence of UniProt Q9UKA4 (Q9UKA4 whole entry, looked up): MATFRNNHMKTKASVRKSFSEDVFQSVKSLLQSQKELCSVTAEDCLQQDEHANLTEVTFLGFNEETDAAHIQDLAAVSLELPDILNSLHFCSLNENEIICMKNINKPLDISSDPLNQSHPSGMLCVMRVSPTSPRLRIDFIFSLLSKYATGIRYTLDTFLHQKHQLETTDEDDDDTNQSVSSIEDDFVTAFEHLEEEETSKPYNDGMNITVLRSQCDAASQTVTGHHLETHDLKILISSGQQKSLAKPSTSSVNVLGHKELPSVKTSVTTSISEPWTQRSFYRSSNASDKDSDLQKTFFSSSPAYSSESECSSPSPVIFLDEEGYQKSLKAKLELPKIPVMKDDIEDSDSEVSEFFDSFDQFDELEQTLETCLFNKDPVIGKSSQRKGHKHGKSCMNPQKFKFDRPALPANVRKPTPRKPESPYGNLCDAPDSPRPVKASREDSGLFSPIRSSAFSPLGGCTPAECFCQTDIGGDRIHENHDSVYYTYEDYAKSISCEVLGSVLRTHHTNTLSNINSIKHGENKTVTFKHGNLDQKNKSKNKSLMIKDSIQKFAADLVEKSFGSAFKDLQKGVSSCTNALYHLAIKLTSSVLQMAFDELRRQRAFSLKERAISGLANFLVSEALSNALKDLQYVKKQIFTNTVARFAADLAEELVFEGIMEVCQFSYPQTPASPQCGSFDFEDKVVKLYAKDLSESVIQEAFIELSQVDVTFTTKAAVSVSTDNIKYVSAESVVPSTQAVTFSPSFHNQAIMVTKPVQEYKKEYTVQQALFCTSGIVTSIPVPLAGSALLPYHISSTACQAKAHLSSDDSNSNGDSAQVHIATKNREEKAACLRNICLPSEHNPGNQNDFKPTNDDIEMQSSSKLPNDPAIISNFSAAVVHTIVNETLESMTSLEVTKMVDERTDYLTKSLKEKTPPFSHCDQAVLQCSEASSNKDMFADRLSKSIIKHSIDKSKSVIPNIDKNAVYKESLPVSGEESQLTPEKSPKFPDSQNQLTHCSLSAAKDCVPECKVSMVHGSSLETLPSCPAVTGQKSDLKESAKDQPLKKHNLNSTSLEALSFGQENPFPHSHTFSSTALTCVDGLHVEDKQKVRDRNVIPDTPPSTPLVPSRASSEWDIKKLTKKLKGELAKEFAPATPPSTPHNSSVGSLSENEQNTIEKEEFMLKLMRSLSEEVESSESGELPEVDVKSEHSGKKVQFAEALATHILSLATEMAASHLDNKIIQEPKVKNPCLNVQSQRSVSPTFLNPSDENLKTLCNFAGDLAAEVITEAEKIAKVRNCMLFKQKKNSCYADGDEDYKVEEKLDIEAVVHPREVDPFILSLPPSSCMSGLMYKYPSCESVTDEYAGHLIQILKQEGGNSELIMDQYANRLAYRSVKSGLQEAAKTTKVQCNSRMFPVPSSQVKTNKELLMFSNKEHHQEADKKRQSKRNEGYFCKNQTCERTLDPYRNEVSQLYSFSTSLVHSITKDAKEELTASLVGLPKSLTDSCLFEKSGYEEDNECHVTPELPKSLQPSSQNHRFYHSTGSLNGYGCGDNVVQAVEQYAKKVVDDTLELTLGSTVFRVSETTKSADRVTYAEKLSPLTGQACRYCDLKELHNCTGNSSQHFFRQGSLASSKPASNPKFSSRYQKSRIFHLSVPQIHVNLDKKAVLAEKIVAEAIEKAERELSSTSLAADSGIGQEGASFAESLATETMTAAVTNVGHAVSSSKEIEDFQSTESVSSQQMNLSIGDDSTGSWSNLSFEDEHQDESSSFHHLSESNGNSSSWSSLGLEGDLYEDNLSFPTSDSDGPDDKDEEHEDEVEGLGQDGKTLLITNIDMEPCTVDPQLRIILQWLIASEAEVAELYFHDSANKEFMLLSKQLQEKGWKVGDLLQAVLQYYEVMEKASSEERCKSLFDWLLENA
Sequence of UniProt Q96NW4 (Q96NW4 whole entry, looked up): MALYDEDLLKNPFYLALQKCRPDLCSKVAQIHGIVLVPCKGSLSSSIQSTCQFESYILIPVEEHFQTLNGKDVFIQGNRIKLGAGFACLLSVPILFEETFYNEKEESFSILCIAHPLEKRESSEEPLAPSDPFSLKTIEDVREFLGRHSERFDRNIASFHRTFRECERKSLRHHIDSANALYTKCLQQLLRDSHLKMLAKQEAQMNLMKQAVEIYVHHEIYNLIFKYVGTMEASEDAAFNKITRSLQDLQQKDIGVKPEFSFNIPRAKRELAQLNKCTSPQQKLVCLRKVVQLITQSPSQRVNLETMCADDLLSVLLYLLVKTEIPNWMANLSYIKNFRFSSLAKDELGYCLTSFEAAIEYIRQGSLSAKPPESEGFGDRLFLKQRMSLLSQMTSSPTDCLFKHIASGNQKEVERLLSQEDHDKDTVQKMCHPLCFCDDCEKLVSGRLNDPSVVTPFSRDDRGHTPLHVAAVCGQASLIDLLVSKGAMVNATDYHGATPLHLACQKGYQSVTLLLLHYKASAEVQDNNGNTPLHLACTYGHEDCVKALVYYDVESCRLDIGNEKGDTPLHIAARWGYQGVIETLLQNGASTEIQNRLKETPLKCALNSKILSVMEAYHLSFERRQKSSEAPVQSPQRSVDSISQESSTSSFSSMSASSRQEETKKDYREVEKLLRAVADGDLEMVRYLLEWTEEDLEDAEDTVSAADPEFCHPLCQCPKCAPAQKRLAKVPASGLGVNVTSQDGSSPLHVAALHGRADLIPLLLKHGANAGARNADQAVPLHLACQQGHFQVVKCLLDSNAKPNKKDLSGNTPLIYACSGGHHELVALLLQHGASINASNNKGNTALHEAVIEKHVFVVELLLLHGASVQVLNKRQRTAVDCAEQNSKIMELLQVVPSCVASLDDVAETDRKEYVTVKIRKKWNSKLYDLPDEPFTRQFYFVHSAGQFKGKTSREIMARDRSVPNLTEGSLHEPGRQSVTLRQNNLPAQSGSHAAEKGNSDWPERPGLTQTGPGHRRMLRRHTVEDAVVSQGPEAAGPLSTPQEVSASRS
Sequence of UniProt P07311 (P07311 whole entry, looked up): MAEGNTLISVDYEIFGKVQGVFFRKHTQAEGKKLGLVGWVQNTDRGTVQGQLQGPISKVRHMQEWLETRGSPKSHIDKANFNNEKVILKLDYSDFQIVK

log2 fold change, inactive:
ARHGAP25 isoform 4 (UniProt P42331) 0.022
ARAF (UniProt P10398) 0.022
ANP32A (UniProt P39687) -0.011
ALDH5A1 isoform 2 (UniProt P51649) -0.015
ANP32E (UniProt Q9BTT0) 0.028
AKAP8L (UniProt Q9ULX6) 0.016
ABHD13 (UniProt Q7L211) -0.069
ANXA11 (UniProt P50995) -0.029
ADD1 isoform 3 (UniProt P35611) -0.017
AK2 (UniProt P54819) -0.013
AKAP8 (UniProt O43823) -0.001
ARFGAP1 (UniProt Q8N6T3) -0.016
ANAPC7 (UniProt Q9UJX3) 0.008
ALDH6A1 (UniProt Q02252) -0.022
ANKRD27 (UniProt Q96NW4) 0.061
ALG13 (UniProt Q9NP73) 0.218
ASB6 (UniProt Q9NWX5) 0.029
ACAT1 (UniProt P24752) 0.019
ANKRD54 (UniProt Q6NXT1) 0.05
AKT2 (UniProt P31751) -0.008
AP5B1 (UniProt Q2VPB7) -0.053
ANXA1 (UniProt P04083) -0.006
ARHGAP21 (UniProt Q5T5U3) -0.036
ACYP1 (UniProt P07311) -0.028
AKAP11 (UniProt Q9UKA4) 0.188
ALDH2 (UniProt P05091) -0.013
ARHGAP6 (UniProt O43182) 0
ACSL1 (UniProt P33121) 0.013
ARMC6 (UniProt Q6NXE6) -0.017
AFF1 isoform 2 (UniProt P51825) 0.069
ANKRD30A (UniProt Q9BXX3) -0.039
AMDHD2 isoform 3 (UniProt Q9Y303) -0.027
ANXA5 (UniProt P08758) -0.067
ACTG1 (UniProt I3L4N8) -0.045
ARL15 (UniProt Q9NXU5) -0.046

The targets below were run with Cn1cc(-c2ccc3c(c2)CCN3C(=O)Cc2cccc(C(F)(F)F)c2)c2c(N)ncnc21 in the same assay as above.
Outline: as §1

log2 fold change, inactive:
ARHGAP25 isoform 4 (UniProt P42331) 0.008
ARAF (UniProt P10398) 0.02
ANP32A (UniProt P39687) -0.039
ALDH5A1 isoform 2 (UniProt P51649) -0.003
ANP32E (UniProt Q9BTT0) -0.038
AKAP8L (UniProt Q9ULX6) 0.037
ABHD13 (UniProt Q7L211) 0.21
ANXA11 (UniProt P50995) 0.016
ADD1 isoform 3 (UniProt P35611) -0.012
AK2 (UniProt P54819) -0.022
AKAP8 (UniProt O43823) 0.006
ARFGAP1 (UniProt Q8N6T3) -0.043
ANAPC7 (UniProt Q9UJX3) 0.02
ALDH6A1 (UniProt Q02252) 0.06
ANKRD27 (UniProt Q96NW4) -0.023
ALG13 (UniProt Q9NP73) 0
ASB6 (UniProt Q9NWX5) -0.025
ACAT1 (UniProt P24752) -0.029
ANKRD54 (UniProt Q6NXT1) -0.018
AKT2 (UniProt P31751) 0.005
AP5B1 (UniProt Q2VPB7) -0.072
ANXA1 (UniProt P04083) -0.006
ARHGAP21 (UniProt Q5T5U3) 0.017
ACYP1 (UniProt P07311) 0.014
AKAP11 (UniProt Q9UKA4) 0.092
ALDH2 (UniProt P05091) 0.001
ARHGAP6 (UniProt O43182) 0.052
ACSL1 (UniProt P33121) 0.05
ARMC6 (UniProt Q6NXE6) 0.013
AFF1 isoform 2 (UniProt P51825) -0.043
ANKRD30A (UniProt Q9BXX3) -0.017
AMDHD2 isoform 3 (UniProt Q9Y303) 0.026
ANXA5 (UniProt P08758) 0.022
ACTG1 (UniProt I3L4N8) -0.171
ARL15 (UniProt Q9NXU5) 0.036
